Data on 12 compounds can be found in PubChem BioAssay (NCI).

Among the test systems are HCT-15 colon; HT29 colon; SNB-75 CNS; SNB-19 CNS; U251 CNS; PC-3 prostate; SK-MEL-5 melanoma; UACC-62 melanoma; LOX IMVI melanoma; SK-MEL-28 melanoma.
Holding throughout (experiment): NCI-60 one-dose screen, 48 h (100 = growth as untreated, 0 = no growth, -100 = all killed)
Common to all, as to details: 10 µM unless noted

Molecules are shown by their SMILES. The panel holds about 83,000 compounds, 20% with a hit somewhere; the sample as a whole holds those more often.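 Note: values are percent growth. 100 is the growth of untreated cells, values between 100 and 0 indicate rising inhibition; between -100 and 0 indicates cell death.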 Values without a mark were called inactive. Calls of active or inactive are those of the source. How the source made its calls: active means growth percent below 10; inactive means the rest.

On to `CCN(CC)Cc1cc(Nc2c3ccc(Cl)cc3nc3ccc(OC)cc23)ccc1O`, for which the growth in the experiment on HCT-15 colon was 34.1%; in the experiment with HT29 colon, 11.8%; in the experiment with SNB-75 CNS, 103%; in the experiment on SNB-19 CNS, 57.2%; in the experiment on U251 CNS it was 57%; with PC-3 prostate, 78%. Further, the growth was 85.5% with SK-MEL-5 melanoma, 103% with UACC-62 melanoma, 24.9% in the experiment on LOX IMVI melanoma and -5.73% (active) in the experiment with SK-MEL-28 melanoma.

In the case of `C/C=C(\C)C(=O)N[C@H]1[C@@H](OC(C)=O)C[C@]2(C)C3CC[C@@]4(C)C(CC[C@@H]4C(C)N(C)C)C3CCC2[C@H]1O` (stereo not given in full), the growth in the experiment with HCT-15 colon is 2.88% (active); with HT29 colon, 11.3%; with SNB-75 CNS it was 60.3%; with SNB-19 CNS, 101%; in the experiment on U251 CNS, 68.7%; with PC-3 prostate it was 45%. Moreover, the growth with SK-MEL-5 melanoma was 5.99% (active); in the experiment with UACC-62 melanoma it was 13.6%; in the experiment with LOX IMVI melanoma it was 16.8%; in the experiment on SK-MEL-28 melanoma, -35.8% (active).

As to `Cc1ccc(-c2nc3c(c(-c4ccccc4)nn3-c3ccccc3)c(-c3ccc(O)cc3)c2C#N)cc1`, the growth with HCT-15 colon is 28.8%; with HT29 colon, 107%; with SNB-75 CNS, 40.5%; in the experiment on SNB-19 CNS, 69.1%; with U251 CNS it was 41.6%; in the experiment on PC-3 prostate, 34.3%. Also, the growth in the experiment on SK-MEL-5 melanoma is 77.6%; with UACC-62 melanoma, 63.7%; with LOX IMVI melanoma it was 12.2%; in the experiment with SK-MEL-28 melanoma, 67.1%.

Consider `BrCCCc1n(Cc2ccc3ccccc3c2)c2ccccc2[n+]1Cc1ccc2ccccc2c1`, for which the growth is -60.6% (active) in the experiment on HCT-15 colon; -50.8% (active) in the experiment on HT29 colon; -71.5% (active) in the experiment with SNB-75 CNS; -33.3% (active) in the experiment with SNB-19 CNS; -91.9% (active) with U251 CNS; -69.1% (active) with PC-3 prostate. Further, the growth in the experiment on SK-MEL-5 melanoma was -95.3% (active); with UACC-62 melanoma, -76.2% (active); in the experiment with LOX IMVI melanoma, -93.8% (active); in the experiment with SK-MEL-28 melanoma it was -75.8% (active).

As to `Cc1nc2nc(SCC(=O)O)[nH]c2c(=O)[nH]1`, the growth was 103% in the experiment with HCT-15 colon; 96.8% with HT29 colon; 110% in the experiment on SNB-75 CNS; 92.5% with SNB-19 CNS; 96.8% with U251 CNS; 96.6% in the experiment with PC-3 prostate. The growth with SK-MEL-5 melanoma is 100%; in the experiment on UACC-62 melanoma it was 96.4%; in the experiment on LOX IMVI melanoma, 95.3%; in the experiment with SK-MEL-28 melanoma, 106%.

In the case of `CCCCOc1nc2ccc(OC)cc2cc1-c1cc(-c2ccc(Cl)cc2)nc(-c2ccc(Cl)cc2)c1`, the growth in the experiment on HCT-15 colon was 104%; in the experiment on HT29 colon it was 104%; with SNB-75 CNS, 91.2%; with SNB-19 CNS, 93.6%; in the experiment with U251 CNS, 102%; with PC-3 prostate, 96.9%. Besides, the growth in the experiment with SK-MEL-5 melanoma was 102%; in the experiment on UACC-62 melanoma it was 93.5%; in the experiment with LOX IMVI melanoma, 101%; in the experiment with SK-MEL-28 melanoma it was 104%.

For the compound `CN(C)CCS(=O)(=O)Nc1cc(-c2ccc3ncc(C#N)c(Nc4ccc(F)c(Cl)c4)c3c2)cnc1Cl`, the growth in the experiment on HCT-15 colon was -14.6% (active); in the experiment on HT29 colon it was 5.5% (active); in the experiment with SNB-75 CNS it was -21% (active); in the experiment on SNB-19 CNS, -67.2% (active); in the experiment with U251 CNS it was -46.2% (active); in the experiment with PC-3 prostate, -43.5% (active). In addition, the growth was -89.8% (active) in the experiment on SK-MEL-5 melanoma, -77.2% (active) in the experiment on UACC-62 melanoma, -61.3% (active) in the experiment with LOX IMVI melanoma and -31.5% (active) with SK-MEL-28 melanoma.

On to `O=c1c2cc(F)ccc2sc2c(N3CCCCC3)nc3ccccc3c12`, for which the growth is 103% in the experiment with HCT-15 colon; 98% with HT29 colon; 90.2% in the experiment with SNB-75 CNS; 101% with SNB-19 CNS; 94.1% with U251 CNS; 98.1% with PC-3 prostate. Moreover, the growth was 97.8% in the experiment with SK-MEL-5 melanoma, 96.1% with UACC-62 melanoma, 97.1% with LOX IMVI melanoma and 109% in the experiment on SK-MEL-28 melanoma.

As to `NC[C@@H]1O[C@H](O[C@@H]2[C@@H](CO)OC(O[C@@H]3[C@@H](O)[C@H](N)C[C@H](N)[C@H]3OC3O[C@H](CN)[C@@H](O)[C@H](O)[C@H]3N)[C@@H]2O)[C@H](N)[C@@H](O)[C@@H]1O` (stereo not given in full), the growth with HCT-15 colon was 103%; in the experiment with HT29 colon, 109%; in the experiment on SNB-75 CNS it was 106%; in the experiment with SNB-19 CNS, 115%; in the experiment on U251 CNS, 102%; in the experiment with PC-3 prostate, 111%. Moreover, the growth was 106% with SK-MEL-5 melanoma, 118% in the experiment with UACC-62 melanoma, 101% in the experiment with LOX IMVI melanoma and 111% in the experiment with SK-MEL-28 melanoma.

Take `O=C(/C=C/c1ccc([N+](=O)[O-])o1)NNC(=O)c1cc2ccccc2cc1O`: the growth is -62.7% (active) in the experiment on HCT-15 colon; 7.4% (active) in the experiment on HT29 colon; 45.7% in the experiment with SNB-75 CNS; 33.5% in the experiment with SNB-19 CNS; 17.5% with U251 CNS; 38.4% in the experiment on PC-3 prostate. Moreover, the growth was -86.9% (active) in the experiment with SK-MEL-5 melanoma, -99.1% (active) in the experiment on UACC-62 melanoma, -10.5% (active) in the experiment with LOX IMVI melanoma and -46.1% (active) with SK-MEL-28 melanoma.

Consider `COc1cc(CCC[P+](c2ccccc2)(c2ccccc2)c2ccccc2)c(OC)c2c1OCO2`, for which the growth with HCT-15 colon is 93.1%; in the experiment with HT29 colon, 47.2%; with SNB-75 CNS it was 3.69% (active); with SNB-19 CNS, 15.2%; with U251 CNS it was 11.5%; in the experiment on PC-3 prostate, 14.4%. Moreover, the growth in the experiment with SK-MEL-5 melanoma was -48.9% (active); in the experiment with UACC-62 melanoma it was 0.576% (active); with LOX IMVI melanoma, 29.6%; in the experiment on SK-MEL-28 melanoma it was 32.1%.

On to `O=C1c2ccccc2NC(n2sc3ccccc3c2=O)N1c1ccccc1` (stereo not given), for which the growth in the experiment on HCT-15 colon was 91.5%; in the experiment with HT29 colon, 90.6%; with SNB-75 CNS it was 94%; in the experiment on SNB-19 CNS, 101%; with U251 CNS, 104%; in the experiment with PC-3 prostate it was 92.9%. Also, the growth in the experiment on SK-MEL-5 melanoma is 105%; in the experiment with UACC-62 melanoma, 93.3%; with LOX IMVI melanoma, 87.9%; in the experiment on SK-MEL-28 melanoma, 116%.
